Assay results published in paper PMC5540273 (PLoS ONE, 2017).

Key:
Conditions in all cases: concentration: 1 μM, replicates: in singlicate; n = 1
[1] = test system: RIOK1
[2] = test system: RIOK2
[3] = test system: RIOK3
[4] = test system: RIPK1
[5] = test system: RIPK2
[6] = test system: RIPK4
[7] = test system: RIPK5
[8] = test system: ROCK1
[9] = test system: ROCK2
[10] = test system: ROS1
[11] = test system: RPS6KA4(Kin.Dom.1-N-terminal)
[12] = test system: RPS6KA4(Kin.Dom.2-C-terminal)
[13] = test system: RPS6KA5(Kin.Dom.1-N-terminal)
[14] = test system: RPS6KA5(Kin.Dom.2-C-terminal)
[15] = test system: T1, RSK1(Kin.Dom.1-N-terminal)
T1 construct: gene RPS6KA1

[16] = test system: T2, RSK1(Kin.Dom.2-C-terminal)
T2 construct: gene RPS6KA1

[17] = test system: T3, RSK2(Kin.Dom.1-N-terminal)
T3 construct: gene RPS6KA3

[18] = test system: T4, RSK2(Kin.Dom.2-C-terminal)
T4 construct: gene RPS6KA3

[19] = test system: T5, RSK3(Kin.Dom.1-N-terminal)
T5 construct: gene RPS6KA2

[20] = test system: T6, RSK3(Kin.Dom.2-C-terminal)
T6 construct: gene RPS6KA2
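Note: KINOMEscan kinase panel screen.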

Compound | %Inh [1] [%] | %Inh [2] [%] | %Inh [3] [%] | %Inh [4] [%] | %Inh [5] [%] | %Inh [6] [%] | %Inh [7] [%] | %Inh [8] [%] | %Inh [9] [%] | %Inh [10] [%] | %Inh [11] [%] | %Inh [12] [%] | %Inh [13] [%] | %Inh [14] [%] | %Inh [15] [%] | %Inh [16] [%] | %Inh [17] [%] | %Inh [18] [%] | %Inh [19] [%] | %Inh [20] [%]
COc1cccc(C2=C(Nc3cccc(O)c3)C(=O)NC2=O)c1 [SB-390771] | 49 | 0 | 17 | 0 | 18 | 22 | 3 | 3 | 5 | 0 | 21 | 0 | 21 | 2 | 84 | 0 | 8 | 28 | 84 | 7
COC(=O)Nc1nc2cc(Oc3ccc(NC(=O)Nc4cccc(SC)c4)cc3)ccc2[nH]1.Cl [GW697999] | 13 | 0 | 2 | 4 | 29 | 2 | 0 | 82 | 55 | 0 | 3 | 0 | 15 | 0 | 0 | 0 | 0 | 4 | 7 | 0
Cl.N#CCc1ccc(Nc2nccc(Nc3ccc(Oc4ccccc4)cc3)n2)cc1 [GW639905] | 21 | 23 | 0 | 0 | 96.1 | 0 | 17 | 31 | 34 | 0 | 0 | 0 | 0 | 0 | 1 | 0 | 0 | 16 | 4 | 0
O=C(Nc1n[nH]c2nc(-c3ccccc3O)ccc12)C1CC1 [SB-711880] | 43 | 0 | 33 | 70 | 0 | 40 | 0 | 0 | 0 | 0 | 0 | 7 | 0 | 0 | 4 | 0 | 54 | 0 | 11 | 31
